Several values for one entry are separate records, joined by “and”; a condition that tells them apart may be missing. Equal values may be shown once. Records with an inconclusive call do not appear. Where a call stands in place of a potency, no number is given. The source holds several records for some structures; these can differ, active in one and inactive in another. Activity calls are given as the source filed them. Unless noted, the call rests on the fitted dose curve; in most records, active means well fitted curve in the direction sought with a large enough effect; inconclusive means small, poorly fitted or top-dose-only effect, or another doubt; inactive means no such curve, though single readings can be large; an effect the other way counts as inactive or inconclusive.
Columns and labels:
[1] = target: Atrial natriuretic peptide receptor 1 (Homo sapiens) (UniProt P16066); experiment: Natriuretic polypeptide receptor (hNpr1) antagonism - Pilot screen (AID 1347049; calls by dose curve;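 further: HEK293 cells with hNpr1 and GloSensor cGMP luciferase stimulated by 0.1 nM hNppA; agonist-evoked cGMP luminescence read 20 min after hNppA addition; series mostly up to about 58 µM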)
Chain of Atrial natriuretic peptide receptor 1 (Homo sapiens) (P16066 whole entry, looked up): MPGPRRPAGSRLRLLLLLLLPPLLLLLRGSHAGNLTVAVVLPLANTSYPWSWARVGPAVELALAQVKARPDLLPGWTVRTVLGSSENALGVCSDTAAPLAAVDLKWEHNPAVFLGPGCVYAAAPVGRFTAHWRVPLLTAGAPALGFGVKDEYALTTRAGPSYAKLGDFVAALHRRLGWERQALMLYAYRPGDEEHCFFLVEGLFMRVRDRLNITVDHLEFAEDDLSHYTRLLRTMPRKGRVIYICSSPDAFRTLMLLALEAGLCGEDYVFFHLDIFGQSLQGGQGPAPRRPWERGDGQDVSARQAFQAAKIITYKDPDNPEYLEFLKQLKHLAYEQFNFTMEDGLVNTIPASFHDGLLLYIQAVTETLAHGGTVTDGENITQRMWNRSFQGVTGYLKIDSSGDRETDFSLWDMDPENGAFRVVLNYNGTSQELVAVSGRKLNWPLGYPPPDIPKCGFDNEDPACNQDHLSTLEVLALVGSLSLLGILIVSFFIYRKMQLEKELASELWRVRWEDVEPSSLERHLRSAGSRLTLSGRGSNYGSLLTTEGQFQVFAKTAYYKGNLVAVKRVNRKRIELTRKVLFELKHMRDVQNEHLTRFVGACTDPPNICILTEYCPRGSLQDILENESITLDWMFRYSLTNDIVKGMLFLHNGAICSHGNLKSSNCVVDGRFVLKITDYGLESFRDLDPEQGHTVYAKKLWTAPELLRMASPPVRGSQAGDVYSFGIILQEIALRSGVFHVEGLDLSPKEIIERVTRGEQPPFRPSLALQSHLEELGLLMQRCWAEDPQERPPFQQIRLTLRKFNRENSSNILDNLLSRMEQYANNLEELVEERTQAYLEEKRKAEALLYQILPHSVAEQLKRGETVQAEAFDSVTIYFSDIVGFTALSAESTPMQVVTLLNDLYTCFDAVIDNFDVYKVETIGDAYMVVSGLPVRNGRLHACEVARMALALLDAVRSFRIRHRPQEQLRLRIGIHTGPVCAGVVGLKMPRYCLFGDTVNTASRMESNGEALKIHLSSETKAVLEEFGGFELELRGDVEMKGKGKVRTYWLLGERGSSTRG
Outline: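 Receptor antagonism read as cGMP-dependent luminescence in hNpr1/pGS-40F HEK293 cells: pre-read after 30 min compound exposure, post-read 20 min after hNppA agonist at 0.1 nM final, all at room temperature, protected from light; A-71915 titration as control.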

[2] = target: Atrial natriuretic peptide receptor 2 (Homo sapiens) (UniProt P20594); experiment: Natriuretic polypeptide receptor (hNpr2) antagonism - Pilot subtype selectivity assay (AID 1347050; calls by dose curve)
Chain of Atrial natriuretic peptide receptor 2 (Homo sapiens) (P20594 whole entry, looked up): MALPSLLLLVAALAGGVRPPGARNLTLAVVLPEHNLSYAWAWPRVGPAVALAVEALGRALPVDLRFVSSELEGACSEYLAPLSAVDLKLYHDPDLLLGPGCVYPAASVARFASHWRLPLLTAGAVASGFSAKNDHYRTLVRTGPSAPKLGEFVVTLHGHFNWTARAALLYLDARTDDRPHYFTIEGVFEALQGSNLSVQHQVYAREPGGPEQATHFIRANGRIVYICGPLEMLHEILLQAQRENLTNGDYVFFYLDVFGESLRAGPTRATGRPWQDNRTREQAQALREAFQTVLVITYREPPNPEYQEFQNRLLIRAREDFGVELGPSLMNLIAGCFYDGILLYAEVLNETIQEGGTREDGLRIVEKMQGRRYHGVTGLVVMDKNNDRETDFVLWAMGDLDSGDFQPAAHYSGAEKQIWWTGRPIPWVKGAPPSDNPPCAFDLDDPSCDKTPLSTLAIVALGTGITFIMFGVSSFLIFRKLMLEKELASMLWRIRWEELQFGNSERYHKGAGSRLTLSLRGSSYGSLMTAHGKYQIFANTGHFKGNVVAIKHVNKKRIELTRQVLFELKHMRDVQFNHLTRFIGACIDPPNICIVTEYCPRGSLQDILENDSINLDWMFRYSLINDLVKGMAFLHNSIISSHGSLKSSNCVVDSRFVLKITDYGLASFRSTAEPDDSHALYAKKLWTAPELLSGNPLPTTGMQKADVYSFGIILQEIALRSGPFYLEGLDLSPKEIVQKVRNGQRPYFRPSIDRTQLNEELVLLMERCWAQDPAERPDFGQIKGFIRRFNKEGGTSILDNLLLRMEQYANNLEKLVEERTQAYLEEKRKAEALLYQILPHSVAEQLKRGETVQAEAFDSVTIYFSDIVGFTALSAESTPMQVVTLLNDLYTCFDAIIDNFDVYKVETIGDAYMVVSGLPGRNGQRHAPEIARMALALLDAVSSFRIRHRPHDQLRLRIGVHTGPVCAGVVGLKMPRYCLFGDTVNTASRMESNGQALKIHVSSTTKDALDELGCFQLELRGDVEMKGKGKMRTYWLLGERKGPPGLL
Outline: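 Antagonist mode: compounds (LOPAC1280, seven 1:5 dilutions) added 30 min before 1 nM hNppC stimulation of hNpr2-HEK293 cGMP-sensor cells; luminescence read before and 20 min after agonist at ambient temperature.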

[3] = NS1 protein of Zika virus - qHTS assay to identify small molecule inhibitors in human HEK 293 cells (AID 1347053); further: series mostly up to about 46 µM; nearly all actives have a fitted effect of over 55% in size
Outline: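 Readout was TR-FRET using paired anti-NS1 antibodies after 24 h infection of HEK 293 cells with ZIKV MR766 (MOI = 0.5). Compound preceded virus by 1 h; reduced signal reflects lower NS1 expression.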

[4] = target: T1, Tyrosine-protein phosphatase non-receptor type substrate 1 (Homo sapiens) + Leukocyte surface antigen CD47 (Homo sapiens) (UniProt P78324+Q08722); experiment: CD47-SIRPalpha protein protein interaction - HTRF assay qHTS validation (AID 1347058; active means well fitted curve in the direction sought with a large enough effect in the signal ratio, not every such curve was filed as active; the % refers to the signal ratio; further: series mostly up to about 38 µM)
T1 sequence (P78324 whole entry, looked up, the tested form may be a part): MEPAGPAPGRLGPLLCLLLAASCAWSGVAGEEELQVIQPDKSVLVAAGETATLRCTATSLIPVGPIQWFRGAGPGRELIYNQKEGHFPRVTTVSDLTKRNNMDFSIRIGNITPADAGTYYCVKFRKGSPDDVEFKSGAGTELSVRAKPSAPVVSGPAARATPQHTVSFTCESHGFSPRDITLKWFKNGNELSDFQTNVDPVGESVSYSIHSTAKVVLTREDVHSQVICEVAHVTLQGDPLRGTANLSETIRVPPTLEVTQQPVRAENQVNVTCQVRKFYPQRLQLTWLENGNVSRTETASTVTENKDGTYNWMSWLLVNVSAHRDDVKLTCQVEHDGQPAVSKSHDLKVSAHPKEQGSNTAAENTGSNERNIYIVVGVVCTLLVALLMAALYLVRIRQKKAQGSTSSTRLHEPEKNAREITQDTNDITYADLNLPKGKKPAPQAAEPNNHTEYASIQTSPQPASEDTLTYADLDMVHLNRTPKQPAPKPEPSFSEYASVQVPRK
T1 sequence (Q08722 whole entry, looked up, the tested form may be a part): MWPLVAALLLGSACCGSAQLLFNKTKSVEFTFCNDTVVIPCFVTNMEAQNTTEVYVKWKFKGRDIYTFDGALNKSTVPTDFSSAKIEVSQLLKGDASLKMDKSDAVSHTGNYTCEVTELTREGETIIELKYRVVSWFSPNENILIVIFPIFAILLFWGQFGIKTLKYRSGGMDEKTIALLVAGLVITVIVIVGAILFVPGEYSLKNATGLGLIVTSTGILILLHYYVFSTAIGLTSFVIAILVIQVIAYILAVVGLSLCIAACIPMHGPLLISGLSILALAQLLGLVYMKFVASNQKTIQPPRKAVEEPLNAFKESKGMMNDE
Outline: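 Soluble extracellular domains (6His-CD47, Avi-tag-biotinylated SIRPalpha) in PBS pH 7.4 with 0.05% IGEPAL CA-630. Compounds were preincubated 30 min at RT with CD47 and anti-His-Eu, then SIRPalpha and SAV-XL665 were added. TR-FRET 665/615 ratio.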

[5] = target: Parathyroid hormone/parathyroid hormone-related peptide receptor (Homo sapiens) (UniProt Q03431); experiment: qHTS for PTHR1 Agonists: Optimization Screen against the NCGC LOPAC library (AID 1347079);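 further: GloSensor cAMP luminescence in HEK-293 GP2 cells expressing human PTHR1 with IBMX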
Chain of Parathyroid hormone/parathyroid hormone-related peptide receptor (Homo sapiens) (Q03431 whole entry, looked up): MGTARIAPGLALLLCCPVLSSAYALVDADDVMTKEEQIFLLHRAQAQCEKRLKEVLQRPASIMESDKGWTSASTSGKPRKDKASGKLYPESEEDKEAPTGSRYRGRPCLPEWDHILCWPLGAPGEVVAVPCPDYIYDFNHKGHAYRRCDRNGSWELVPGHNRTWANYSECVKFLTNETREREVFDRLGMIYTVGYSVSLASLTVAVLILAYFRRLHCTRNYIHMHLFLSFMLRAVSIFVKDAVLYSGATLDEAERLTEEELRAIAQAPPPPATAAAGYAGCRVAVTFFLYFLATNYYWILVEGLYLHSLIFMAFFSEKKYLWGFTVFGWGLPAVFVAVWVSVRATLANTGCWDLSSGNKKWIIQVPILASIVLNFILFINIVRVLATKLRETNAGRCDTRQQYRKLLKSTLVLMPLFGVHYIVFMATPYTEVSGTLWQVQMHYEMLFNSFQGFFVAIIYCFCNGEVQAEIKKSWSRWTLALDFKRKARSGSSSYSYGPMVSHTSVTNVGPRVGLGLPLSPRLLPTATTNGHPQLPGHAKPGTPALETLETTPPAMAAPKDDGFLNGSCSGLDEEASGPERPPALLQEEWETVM
Outline: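 Signal increase flags agonism. GP2 cells, derived from HEK-293, express human PTHR1 and a GloSensor cAMP construct.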

[6] = qHTS of pediatric cancer cell lines to identify multiple opportunities for drug repurposing: Primary screen for TC32 cells (AID 1347089); further: nearly all actives have a fitted effect of over 60% in size; further: potency means the concentration at half of the fitted maximal effect
Outline: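 TC32 cells, 500-1,000/well in growth medium, compound-treated 48 h at 37 °C; viability from CellTiter-Glo luminescence. Primary screen: MIPE 11-point (0.78 nM–46 µM final), NPC 8-point (0.59 nM–46 µM final); confirmatory at 11-point dilutions.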

[7] = qHTS of pediatric cancer cell lines to identify multiple opportunities for drug repurposing: Primary screen for DAOY cells (AID 1347090); further: nearly all actives have a fitted effect of over 55% in size; further: potency means the concentration at half of the fitted maximal effect
Outline: (§1)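 Cell viability, CellTiter-Glo luminescence; 500-1,000 cells/well, 8- or 11-point titration, 48 h compound exposure at 37 degrees C, 5% CO2. Controls: DMSO neutral, bortezomib 2.3 µM final as positive.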

[8] = qHTS of pediatric cancer cell lines to identify multiple opportunities for drug repurposing: Primary screen for SJ-GBM2 cells (AID 1347091); further: potency means the concentration at half of the fitted maximal effect
Outline: as §1

[9] = qHTS of pediatric cancer cell lines to identify multiple opportunities for drug repurposing: Primary screen for A673 cells (AID 1347092); further: nearly all actives have a fitted effect of over 45% in size; further: potency means the concentration at half of the fitted maximal effect
Outline: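 A673 cells (500-1,000 cells/well) were treated 48 hours at 37 degrees C with compounds at 11-point (0.78 nM to 46 µM) or 8-point (0.59 nM to 46 µM) dilutions. Viability read by CellTiter-Glo luminescence; concentration-response curves fitted.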

[10] = qHTS of pediatric cancer cell lines to identify multiple opportunities for drug repurposing: Primary screen for SK-N-MC cells (AID 1347093); further: potency means the concentration at half of the fitted maximal effect
Outline: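 Metabolically active cells were quantified by ATP-dependent luminescence (CellTiter-Glo, 15 min at room temperature) following 48 h treatment. Cells had been plated at 500-1,000 per well and settled for 5 h beforehand.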

[11] = qHTS of pediatric cancer cell lines to identify multiple opportunities for drug repurposing: Primary screen for BT-37 cells (AID 1347094); further: potency means the concentration at half of the fitted maximal effect
Outline: (§2)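 Plated cells (500-1,000 per well, growth media) were allowed to settle for 5 hours, treated with compound dilutions for 48 hours, then lysed with CellTiter-Glo for 15 min at room temperature before luminescence reading.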

[12] = qHTS of pediatric cancer cell lines to identify multiple opportunities for drug repurposing: Primary screen for NB-EBc1 cells (AID 1347095); further: potency means the concentration at half of the fitted maximal effect
Outline: as §2

[13] = qHTS of pediatric cancer cell lines to identify multiple opportunities for drug repurposing: Primary screen for U-2 OS cells (AID 1347096); further: nearly all actives have a fitted effect of over 50% in size; further: potency means the concentration at half of the fitted maximal effect
Outline: (§3)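 Cells (500-1,000/well) rested 5 h, then received compounds for 48 h; metabolically active cells were measured by CellTiter-Glo luminescence. Final concentrations spanned up to 46 µM (MIPE, 11-point) or 0.59 nM-46 µM (NPC, 8-point) in primary screens, 11-point in follow-ups.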

[14] = qHTS of pediatric cancer cell lines to identify multiple opportunities for drug repurposing: Primary screen for Saos-2 cells (AID 1347097); further: nearly all actives have a fitted effect of over 40% in size; further: potency means the concentration at half of the fitted maximal effect
Outline: as §2

[15] = qHTS of pediatric cancer cell lines to identify multiple opportunities for drug repurposing: Primary screen for SK-N-SH cells (AID 1347098); further: nearly all actives have a fitted effect of over 65% in size; further: potency means the concentration at half of the fitted maximal effect
Outline: as §3

[16] = qHTS of pediatric cancer cell lines to identify multiple opportunities for drug repurposing: Primary screen for NB1643 cells (AID 1347099); further: nearly all actives have a fitted effect of over 50% in size; further: potency means the concentration at half of the fitted maximal effect
Outline: as §2

[17] = P-glycoprotein substrates identified in KB-8-5-11 adenocarcinoma cell line, qHTS therapeutic library screen (AID 1346987); further: nearly all actives have a fitted effect of over 65% in size; further: potency means the concentration at half of the fitted maximal effect
Outline: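 Human cervical adenocarcinoma KB-8-5-11 cells, selected in colchicine to over-express P-gp and assayed without it, were exposed for 72 h to titrated compounds. An ATP-based luminescent viability signal gave AC50.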

[18] = Natriuretic polypeptide receptor (hNpr1) antagonism - Pilot counterscreen GloSensor control cell line (AID 1347045; calls by dose curve; further: potency means the concentration at half of the fitted maximal effect)
Outline: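 The SNP-driven cGMP luminescence signal (50 uM, 20 min, room temperature) was measured in GloSensor HEK293 control cells. Compounds were tested as a LOPAC titration series and preincubated for 30-50 min.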

[19] = target: T1, Tyrosine-protein phosphatase non-receptor type substrate 1 (Homo sapiens) + Leukocyte surface antigen CD47 (Homo sapiens); experiment: CD47-SIRPalpha protein protein interaction - LANCE assay qHTS validation (AID 1347057; active means well fitted curve in the direction sought with a large enough effect in the signal ratio, with a control signal flat, not every such curve was filed as active; the % refers to the signal ratio; further: series mostly up to about 38 µM)
Outline: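 Inhibition of soluble CD47/SIRPalpha ectodomain association by titrated compounds, measured as 665/615 nm time-resolved FRET ratio after sequential 30 min room-temperature incubations.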

[20] = target: T1, Tyrosine-protein phosphatase non-receptor type substrate 1 (Homo sapiens) + Leukocyte surface antigen CD47 (Homo sapiens); experiment: CD47-SIRPalpha protein protein interaction - Alpha assay qHTS validation (AID 1347059);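 further: bead proximity luminescence from CD47 binding SIRPalpha after compound preincubation with SIRPalpha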; further: potency means the concentration at half of the fitted maximal effect
Outline: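 AlphaScreen signal between CD47-His (12.5 nM) and biotin-SIRPalpha (25 nM) soluble extracellular domains, bead-captured via Ni-NTA and streptavidin. Compounds, in 7-point titrations, met SIRPalpha 30 min before CD47; PBS pH 7.4 with 0.05% IGEPAL.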

NNc1nncc2ccccc12
Potency [1]: inactive
Potency [2]: inactive
Potency [3]: inactive
outcome [4]: inactive
outcome [5]: inactive
Potency [6]: inactive
Potency [7]: inactive
Potency [8]: inactive
Potency [9]: inactive
Potency [10]: inactive
Potency [11]: inactive
Potency [12]: inactive
Potency [13]: inactive
Potency [14]: inactive
Potency [15]: inactive
Potency [16]: inactive

CC1(C)CCC(C)(C)c2cc(NC(=O)c3ccc(C(=O)O)cc3)ccc21
Potency [17]: inactive
Potency [3]: inactive
Potency [8]: inactive
Potency [10]: 1.87 µM (active)
Potency [11]: inactive
Potency [13]: inactive
Potency [15]: inactive

COC1=C(OC)C(=O)C(CCCCCCCCCCO)=C(C)C1=O
Potency [17]: inactive
Potency [3]: inactive
Potency [8]: inactive
Potency [9]: 26.6 µM (active) and 23.5 µM (active)
Potency [10]: inactive
Potency [11]: inactive
Potency [13]: inactive
Potency [14]: inactive
Potency [15]: inactive
Potency [16]: inactive

COCCCN1CCC(NC(=O)c2cc(Cl)c(N)c3c2OCC3)CC1
Potency [3]: inactive
Potency [6]: inactive
Potency [7]: inactive
Potency [8]: inactive
Potency [9]: inactive
Potency [10]: inactive
Potency [11]: inactive
Potency [12]: inactive
Potency [13]: inactive
Potency [14]: inactive
Potency [15]: inactive
Potency [16]: inactive

COc1cc(Nc2c(C#N)cnc3cc(OCCCN4CCN(C)CC4)c(OC)cc23)c(Cl)cc1Cl
Potency [17]: inactive
Potency [6]: 23.6 µM (active)
Potency [7]: 13.3 µM (active) and 23.5 µM (active)
Potency [8]: 23.7 µM (active)
Potency [9]: 10.6 µM (active) and 11.8 µM (active)
Potency [10]: 2.11 µM (active) and 1.87 µM (active)
Potency [11]: 17.4 µM (active)
Potency [12]: inactive
Potency [13]: 21.1 µM (active)
Potency [14]: 8.33 µM (active)
Potency [15]: 6.12 µM (active)

O=C(NCC1CCCCN1)c1cc(OCC(F)(F)F)ccc1OCC(F)(F)F (stereo not drawn)
Potency [3]: inactive
Potency [6]: inactive
Potency [13]: inactive

CC(C)Oc1ccc2c(=O)c(-c3ccccc3)coc2c1
Potency [3]: inactive
Potency [7]: inactive
Potency [8]: inactive
Potency [9]: inactive
Potency [10]: inactive
Potency [11]: inactive
Potency [12]: inactive
Potency [13]: inactive
Potency [14]: inactive
Potency [15]: inactive
Potency [16]: inactive

Cc1cccc(CN2CCN(C(c3ccccc3)c3ccc(Cl)cc3)CC2)c1 (stereo not drawn)
Potency [3]: inactive
Potency [8]: inactive
Potency [10]: 11.9 µM (active) and 18.7 µM (active)
Potency [12]: 18.7 µM (active)
Potency [13]: inactive
Potency [15]: inactive

CC(=O)N1CCN(c2ccc(OC[C@H]3CO[C@](Cn4ccnc4)(c4ccc(Cl)cc4Cl)O3)cc2)CC1
Potency [18]: 18.5 µM (active)
Potency [1]: inactive
Potency [2]: inactive
Potency [3]: inactive
outcome [19]: inactive
outcome [4]: inactive
outcome [5]: inactive
Potency [6]: inactive
Potency [10]: 23.5 µM (active)
Potency [13]: inactive
Potency [14]: 33.2 µM (active)
Potency [15]: inactive
Potency [16]: inactive

COC(=O)C1=C(C)NC(C)=C(C(=O)OCCCN2CCC(c3ccccc3)(c3ccccc3)CC2)C1c1cccc([N+](=O)[O-])c1 (stereo not drawn)
Potency [17]: inactive and 10.3 µM (active)
Potency [3]: inactive
Potency [7]: inactive
Potency [8]: inactive
Potency [10]: 23.7 µM (active)
Potency [11]: inactive
Potency [12]: inactive
Potency [15]: 15.4 µM (active)
Potency [16]: inactive

CCCc1cc(=O)[nH]c(=S)[nH]1
Potency [17]: inactive
Potency [3]: inactive
Potency [7]: inactive
Potency [8]: inactive
Potency [11]: inactive
Potency [13]: inactive
Potency [14]: inactive
Potency [15]: inactive
Potency [16]: inactive

O=Nc1c(-c2c(O)[nH]c3cc(Br)ccc23)[nH]c2ccccc12
Potency [17]: 9.35 µM (active)
outcome [19]: inactive
Potency [20]: 1.31 µM (active)
outcome [5]: inactive
Potency [6]: inactive
Potency [7]: 11.8 µM (active)
Potency [8]: 5.9 µM (active)
Potency [9]: 2.35 µM (active)
Potency [10]: 2.09 µM (active)
Potency [11]: 19.3 µM (active)
Potency [12]: 8.33 µM (active)
Potency [14]: 14.8 µM (active)
Potency [15]: 17.1 µM (active)
Potency [16]: 9.35 µM (active)

Cc1cc(Cl)ccc1OCCCC(=O)NO
Potency [3]: inactive
outcome [19]: inactive
outcome [4]: inactive
Potency [20]: inactive
Potency [6]: 5.23 µM (active)
Potency [7]: 9.35 µM (active)
Potency [9]: 2.96 µM (active)
Potency [10]: 2.09 µM (active)
Potency [12]: 4.69 µM (active)
Potency [14]: 11.8 µM (active)
Potency [15]: 19.2 µM (active)
Potency [16]: 4.18 µM (active)

N=C(N=C(N)N)N1CCOCC1
Potency [17]: inactive
Potency [3]: inactive
Potency [7]: inactive
Potency [8]: inactive
Potency [11]: inactive
Potency [12]: inactive
Potency [13]: inactive
Potency [14]: inactive
Potency [16]: inactive

CC(C)[N+]1(C)[C@@H]2CC[C@H]1CC(OC(=O)C(CO)c1ccccc1)C2 (stereo partly drawn)
Potency [17]: inactive
Potency [3]: inactive
Potency [8]: inactive
Potency [9]: 9.35 µM (active)
Potency [10]: 9.35 µM (active)
Potency [11]: inactive
Potency [12]: inactive
Potency [13]: inactive
Potency [14]: inactive
Potency [15]: inactive
Potency [16]: 11.8 µM (active)

Source: PubChem BioAssay (NCATS)
